Consider 16 compounds from PubChem BioAssay (NCATS).

Inconclusive results are not listed. Unmarked numbers belong to inactive results. Calls come from the whole dose curve; as a rule, active = well fitted activation curve with a large enough effect; inconclusive = small, poorly fitted or top-dose-only effect; inactive = no such curve, though single readings can be large or run the other way.

Sequence of Cellular tumor antigen p53 (Homo sapiens) (P04637 whole entry, looked up): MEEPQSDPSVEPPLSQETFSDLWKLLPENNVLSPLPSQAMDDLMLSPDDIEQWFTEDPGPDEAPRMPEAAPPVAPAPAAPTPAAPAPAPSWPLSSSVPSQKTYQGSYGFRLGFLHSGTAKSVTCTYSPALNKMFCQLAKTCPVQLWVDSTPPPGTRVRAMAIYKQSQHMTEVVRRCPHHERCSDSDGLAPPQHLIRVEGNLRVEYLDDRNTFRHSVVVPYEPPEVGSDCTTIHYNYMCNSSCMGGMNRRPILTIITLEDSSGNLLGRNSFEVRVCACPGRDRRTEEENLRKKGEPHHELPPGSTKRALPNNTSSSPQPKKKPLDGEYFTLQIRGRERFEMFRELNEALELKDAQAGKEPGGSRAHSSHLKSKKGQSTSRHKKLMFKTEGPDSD

The test addresses Cellular tumor antigen p53 (Homo sapiens) (UniProt P04637). The experiment in a line: Primary qHTS for small molecule compounds that upregulate eGFP-tagged delta133p53alpha (in N-terminal) cells. (AID 2060322).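 Note: series mostly up to about 56 µM; 0% = DMSO vehicle and 100% = reference activator; nearly all actives have a fitted effect of over 75% in size.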 The following applies: NCI-H358 eGFP-delta133p53alpha fluorescence, 24 h; activation: active compounds read high. In a few lines:
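NCI-H358 cells pre-induced 24 h with 10 ng/ml doxycycline to express N-terminal eGFP-delta133p53alpha, then dosed 24 h at 37C without doxycycline; fixed, Hoechst-stained, GFP intensity by laser scanning cytometry, normalized to DMSO (0%) and 57.5 uM 5-azacytidine (100%).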
(qHTS replaces the single test concentration by a dilution series.)
For `CC1=C(C/C=C(\C)CCC[C@H](C)CCC[C@H](C)CCCC(C)C)C(=O)c2ccccc2C1=O`, the activation is 18.6%.

`CN1N=C(C(N)=O)CCC1=O`: the activation was -6.21%.

For `CC(=O)c1ccc(O)c(C(N)=O)c1`, the activation is -19.8%.

Take `CCOc1ncc(F)c(=O)[nH]1`: the activation is 3.95%.

Turning to `C[C@@H]1O[C@@H](OC[C@H]2O[C@@H](Oc3c(-c4ccc(O)c(O)c4)oc4cc(O)cc(O)c4c3=O)[C@H](O)[C@@H](O)[C@@H]2O)[C@H](O)[C@H](O)[C@H]1O`, the activation is -29.9%.

Regarding `COc1cc(O)cc(O)c1`, the activation is -1.67%.

Consider `c1ccc(CC2=NCCN2)cc1`, for which the activation is -3.95%.

`Nc1ccc(S(=O)(=O)Nc2ncccn2)cc1`: the activation is -6.74%.

As to `CC(C(=O)O)c1ccc(C(=O)c2cccs2)cc1` (stereo unspecified), the activation is 9.21%.

Consider `CC(C)[C@@H]1CC[C@@H](C)CC1=O`, for which the activation is 16.4%.

`CCCCCOc1ccccc1/C(=C\SC)n1ccnc1`: the activation is -16.7%.

Regarding `CC(COc1ccccc1)NN` (stereo unspecified), the activation is 6.69%.

On to `CCN[C@H]1CN(CCCOC)S(=O)(=O)c2sc(S(N)(=O)=O)cc21`, for which the activation is 13%.

As for `NC1CCN(c2nc3c(cc2F)c(=O)c(C(=O)O)cn3-c2ccc(F)cc2F)C1` (stereo unspecified), the activation is 11.9%.

In the case of `CC(=O)O[C@]1(C(C)=O)CC[C@H]2[C@@H]3C=C(Cl)C4=CC(=O)CC[C@]4(C)[C@H]3CC[C@@]21C`, the activation was -6.69%.

For the compound `CC[N+](CC)(CC(=O)Nc1c(C)cccc1C)Cc1ccccc1`, the activation was -10.9%.
